Screens deposited in PubChem BioAssay by several laboratories.
PriA SSB inh – inhibitors of Klebsiella pneumoniae PriA binding to SSB C-terminal tail, primary screen, biochemical, AlphaScreen. PriA–SSB C-terminal tail interaction (Klebsiella pneumoniae). AlphaScreen SSBct-PriA binding, biotinylated peptide. inhibition, % at 33 µM. 430,000 compounds, 0.6% hits. AID 1272365, 2023; in the data active = inhibition mostly above about 37%, no sharp cut-off; inactive = mostly below about 20%
BoNT-F LC inh – BoNT/F light chain protease inhibitors, primary screen, biochemical, flow cytometry, MLPCN library. Botulinum neurotoxin type F light chain protease (Clostridium botulinum). Multiplex microsphere protease cleavage assay. inhibition, % at 10 µM. 360,000 compounds, 0.22% hits; in the data active = inhibition above about 35%, passing the limit was not always enough; inconclusive = no clear call, values can overlap the other calls
Anthrax LF prot – Bacillus anthracis LF protease inhibitors, primary screen, biochemical, multiplex microsphere, MLPCN library. AID 588501, 2011. 360,000 compounds, 0.12% hits. multiplex microsphere protease cleavage assay. inhibition, % at 10 µM. Lethal factor (Bacillus anthracis), P15917
Autofluor counter – counter-screen for toxin protease inhibitors: compound fluorescence. compound autofluorescence counterscreen, microsphere flow cytometry; hits give high values. fluorescence intensity (concentration not given with the values). 360,000 compounds, 3.1% hits; in the data active = fluorescence intensity above about 16000; inconclusive = no clear call, values can overlap the other calls
BoNT A protease – BoNT/A light chain protease inhibitors, primary screen, biochemical, flow cytometry, MLPCN library | multiplex microsphere protease substrate cleavage | AID 588499, 2011 | inhibition, % at 10 µM | Botulinum neurotoxin type A light chain protease (Clostridium botulinum A str. ATCC 3502) | 360,000 compounds, 0.17% hits
Hits are given with their value; 0 = inactive; ? = inconclusive; - = no result shown. An excerpt weighted towards active compounds, which were near 3.1% of everything screened. Cut-off read from the data, not from the text of the source, unless noted: active = inhibition above about 30%; inconclusive = no clear call, values can overlap the other calls; inactive = below that.

SMILES	PriA SSB inh	BoNT-F LC inh	Anthrax LF prot	Autofluor counter	BoNT A protease
COc1ccc(CCC(=O)N2CCC3(CC2)OCCO3)cc1	0	0	0	16327	0
O=C(Nc1ccccc1)N1CCSc2cc(Cl)ccc21	0	0	0	20918	0
O=[N+]([O-])c1cccc(NN=Cc2ccc(N3CCOCC3)cc2)c1	52	-	-	-	-
C=CCn1c(CCNC(=O)c2cccs2)nnc1SCC(=O)Nc1cccc(F)c1	0	0	0	17039	0
COC(=O)c1ccsc1NC(=O)CN1CCN(Cc2ccc3c(c2)OCO3)CC1	0	0	0	21667	0
CN(Cc1ccco1)S(=O)(=O)c1ccc(C(=O)Nc2sc3c(c2C#N)CCCCC3)cc1	0	-	-	-	-
C=CCn1c(O)c(N=NC(=S)Nc2ccc(OC)c(Cl)c2)c2ccccc21	0	0	30	0	0
COc1ccc(C)cc1NC(=O)COCC(=O)O	0	0	0	20410	0
O=C(Nc1ccccc1Oc1ccccc1)c1cccc([N+](=O)[O-])c1	0	0	0	20430	?
O=c1ccnc(SCc2ccc(O)c3ncccc23)[nH]1	106	-	-	-	-
COc1ccc(S(=O)(=O)N(C)CC(=O)N2CCC(C(N)=O)CC2)cc1Cl	0	0	0	21013	?
CCCNC(=O)COc1ccc(S(=O)(=O)Nc2ccc(C)cc2)cc1	0	0	0	22233	0
Cc1cnn(-c2cc(NN=Cc3cccc(F)c3)ncn2)c1	0	-	-	-	-
CCN1CCN(Cc2c(O)ccc3c2O/C(=C\C=C\c2ccccc2)C3=O)CC1	0	0	0	0	35
O=C(NCc1cccs1)C(=O)NCC1CCN(c2ccncc2)CC1	0	-	-	-	-
CCOC(=O)c1[nH]c(C)c(C(=O)C(C)C)c1C	0	0	0	16910	0
Clc1ccc(-c2nnc3c4ccccc4nc(N4CCOCC4)n23)cc1Cl	0	0	0	21865	?
COc1cc(C=NNS(=O)(=O)c2ccc(C(C)(C)C)cc2)cc([N+](=O)[O-])c1O	0	-	-	-	-
Cc1ccc(CNS(=O)(=O)c2ccc3c(c2)OCCO3)cc1	0	0	0	0	0
COc1cccc2c1C(=O)c1ccc3ccccc3c1C2=O	0	0	0	0	34.0
COc1ccc(Nc2cccccc2=O)cc1	0	0	0	0	0
O=C(NC1CCCCC1)C1CCN(C(=O)NCc2ccccc2)CC1	0	0	0	16321	0
CCOC(=O)C1=C(Cc2ccc(F)cc2)C(=O)c2ccccc2C1=O	0	0	0	23756	0
CC1(C)C2([N+](=O)[O-])CN3CC1([N+](=O)[O-])CN(C2)C3c1ccccc1 (stereo not given)	0	0	0	22107	0
CCn1cc(C(=O)OCC(=O)Nc2c(C)n(C)n(-c3ccccc3)c2=O)c(=O)c2ccc(C)nc21	0	0	0	23317	0
SMILES	PriA SSB inh	BoNT-F LC inh	Anthrax LF prot	Autofluor counter	BoNT A protease
Cc1cc(SCC(=O)Nc2cccc([N+](=O)[O-])c2)n2nc(C)c(-c3ccccc3)c2n1	0	-	-	-	-
COC(=O)c1ccc(CSc2nc(C)cc(C(F)(F)F)n2)cc1	38	-	-	-	-
Nc1nc(CN2CCN(c3ccccn3)CC2)nc(Nc2ccc(F)cc2)n1	0	0	0	16591	0
N#CCc1c(C#N)c(N)nc(N2CCN(Cc3ccc4c(c3)OCO4)CC2)c1C#N	0	0	0	19575	0
NC(=NOC(=O)c1cc(-c2ccccc2)nc2ccccc12)c1ccccn1	0	-	-	-	-
O=C(COc1ccccc1Br)NCc1ccco1	0	0	0	16469	0
O=C(Cn1ncccc1=O)NCc1ccnc(-c2ccsc2)c1	0	-	-	-	-
Cc1c(C#N)c2ncnc(-c3ccccc3)c2n1-c1ccccc1	0	0	0	23956	0
CC(C(=O)Nc1sc2c(c1C(=O)NCc1ccco1)CCCC2)N1C(=O)c2ccccc2C1=O (stereo not given)	0	0	0	0	0
Cc1ccccc1N1OC2C(=O)N(c3ccc(Br)cc3)C(=O)C2C1c1ccco1 (stereo not given)	0	-	-	-	-
O=C(c1cc(-c2ccccc2)on1)N1CCc2ccccc2C1	0	0	0	0	0
CCn1nc(C(=O)Nc2nc3ccccc3s2)cc1C	0	-	-	-	-
O=C1CC(c2cccc(Cl)c2)C(n2cncn2)C(=O)C1C1NCCc2ccccc21 (stereo not given)	0	0	0	0	0
CNC(=O)c1c(NC(=O)c2ccc(S(=O)(=O)N3CCOCC3)cc2)sc2c1CCC(C)C2 (stereo not given)	0	-	-	-	-
O=S(=O)(NCC#CCOc1cccc(C(F)(F)F)c1)c1cccs1	0	-	-	-	-
COc1ccc(NC(=O)C(c2cc3c(cc2[N+](=O)[O-])OCO3)N2CCN(C=O)CC2)cc1 (stereo not given)	0	0	0	0	0
CCn1c(SCc2nc3ccccc3c(=O)[nH]2)nnc1-c1ccncc1	0	0	0	0	0
COc1ccc(Cl)cc1NC(=O)C1CCCO1 (stereo not given)	0	0	0	0	0
Nc1cc(=O)[nH]c(SCc2ccccc2Cl)n1	0	0	0	0	0
Cc1c(NC(=O)CSc2nccn2C)c(=O)n(-c2ccccc2)n1C	0	0	0	16417	?
CCSc1nnc(-c2ccccc2N)c(=O)[nH]1	0	0	0	23571	0
Brc1cccc(Cn2c(-c3cncs3)nc3ccccc32)c1	0	0	0	22203	?
Cc1ccccc1SCC(=O)Nc1ccc(N2CCOCC2)cc1	0	0	0	0	0
Cc1c([N+](=O)[O-])cc(S(=O)(=O)NCCOc2ccc(F)cc2)cc1[N+](=O)[O-]	0	-	-	-	-
O=C(NCc1ccccc1)c1cc(-c2cccs2)on1	0	0	0	18644	0
SMILES	PriA SSB inh	BoNT-F LC inh	Anthrax LF prot	Autofluor counter	BoNT A protease
Cc1nn(-c2ccc(F)cc2)c2sc(C(=O)OCC(=O)N3CCC(C)CC3)cc12	0	0	0	19994	?
Cc1nccn1-c1ncc(NC(=O)c2cccc(Oc3ncccn3)c2)cn1	0	-	-	-	-
Cc1cc(C(=O)Nc2ccc3c(c2)OCCO3)c(C)o1	0	0	0	0	0
O=C1C(c2ccc(F)cc2)N(Cc2ccc3c(c2)OCO3)C(=O)CN1C1CCCC1 (stereo not given)	0	0	0	25677	0
Cc1ncoc1C(=O)Nc1ccc2c(c1)OCCO2	0	0	0	18125	0
CSc1nncn1/N=C/c1ccccc1F	-	0	0	23258	?
CC#CCCCC(=O)Nc1cccc(C(=O)O)c1	0	0	0	19921	0
Cc1cc(NC(=O)[C@@H](c2ccccc2)n2cccc2)ccc1Br	0	-	-	-	-
O=C(COC(=O)CCN1C(=O)/C(=C\C=C\c2ccccc2)SC1=S)Nc1ccc(Br)cc1	0	0	0	0	41
O=C(CSC1CCCC1)Nc1ccc(CC(=O)N2CCOCC2)cc1	0	-	-	-	-
CC(C)OC(=O)CSc1ccc([N+](=O)[O-])cc1[N+](=O)[O-]	59	-	-	-	-
